The results in this text go back to article PMC7862700, “An all-to-all approach to the identification of sequence-specific readers for epigenetic DNA modifications on cytosine”.

What all share (assay): DAPPL (digital affinity profiling via proximity ligation, sequencing); 10 mM Tris-HCl pH 7.5, 50 mM NaCl, 1 mM DTT, 4% glycerol, room temperature, 30 min; GST-TFs on glutathione beads, 16-mer random dsDNA library, 0.1% formaldehyde crosslink after washing; high values mean tight binding
In one experiment the target is T1, FEV (Homo sapiens, UniProt Q99581 1-238).
T1 sequence: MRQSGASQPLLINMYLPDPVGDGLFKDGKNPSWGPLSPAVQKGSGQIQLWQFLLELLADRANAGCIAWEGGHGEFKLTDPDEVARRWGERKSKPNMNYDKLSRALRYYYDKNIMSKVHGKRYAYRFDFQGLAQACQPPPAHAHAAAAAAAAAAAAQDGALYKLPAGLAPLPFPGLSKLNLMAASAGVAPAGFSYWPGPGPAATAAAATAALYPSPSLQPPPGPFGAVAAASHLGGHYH
The conditions noted are these: protein: recombinant; tags: N-terminal GST; dsDNA, one strand shown. In a few lines: (§1)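 After expression in yeast as GST fusions, human transcription factors were bound to glutathione beads, DNA-barcoded and mixed with a tag-only sample. The pools were incubated with 200 nmole of a 16-mer random double-stranded DNA library in Tris/NaCl/DTT/glycerol buffer (30 min, room temperature), washed and crosslinked with 0.1% formaldehyde. Proximity ligation with BsaI/T4 ligase ran for 1 h at 37 °C, before PCR amplification and sequencing on an Illumina NextSeq500. Binding signal is a hexamer's read frequency for a factor divided by its frequency for the tag-only sample.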

The target of the next experiment is ETV5 (Homo sapiens, UniProt P41161 1-510). Conditions: protein: recombinant; tags: N-terminal GST; dsDNA, one strand shown. The method in brief:
as §1

For the next experiment, the target named is HSF1 (Homo sapiens, UniProt Q00613 1-529). The conditions noted are these: protein: recombinant; tags: N-terminal GST; chain copies: 3; dsDNA, one strand shown. The method in brief: as §1
Chain of HSF1 (Q00613 whole entry): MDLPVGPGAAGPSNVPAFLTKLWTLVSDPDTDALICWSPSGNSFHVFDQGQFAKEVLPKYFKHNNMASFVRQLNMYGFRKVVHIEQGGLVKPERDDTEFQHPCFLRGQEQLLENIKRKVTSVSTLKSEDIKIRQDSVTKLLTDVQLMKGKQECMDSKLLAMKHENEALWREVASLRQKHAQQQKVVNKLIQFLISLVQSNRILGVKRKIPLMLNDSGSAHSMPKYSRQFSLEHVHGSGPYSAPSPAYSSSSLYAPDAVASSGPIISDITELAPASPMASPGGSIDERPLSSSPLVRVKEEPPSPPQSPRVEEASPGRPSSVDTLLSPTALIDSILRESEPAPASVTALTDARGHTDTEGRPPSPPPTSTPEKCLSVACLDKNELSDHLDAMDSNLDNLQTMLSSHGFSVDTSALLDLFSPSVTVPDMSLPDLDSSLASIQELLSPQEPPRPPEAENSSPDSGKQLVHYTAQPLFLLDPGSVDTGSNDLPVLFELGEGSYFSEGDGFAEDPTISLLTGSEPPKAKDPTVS
A further experiment has as its target T2, SPIC (Homo sapiens, UniProt Q8N5J4 1-248).
T2 sequence: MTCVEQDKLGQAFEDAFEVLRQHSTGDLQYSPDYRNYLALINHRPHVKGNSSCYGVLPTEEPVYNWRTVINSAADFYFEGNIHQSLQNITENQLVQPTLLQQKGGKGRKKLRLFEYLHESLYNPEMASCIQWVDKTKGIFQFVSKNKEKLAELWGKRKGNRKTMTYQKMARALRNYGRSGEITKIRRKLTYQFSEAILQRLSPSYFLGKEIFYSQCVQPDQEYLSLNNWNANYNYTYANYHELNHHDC
Conditions: protein: recombinant; tags: N-terminal GST; dsDNA, one strand shown. The method in brief:
as §1

A further experiment deals with ELF4 (Homo sapiens, UniProt Q99607 1-663). The conditions noted are these: protein: recombinant; tags: N-terminal GST; dsDNA, one strand shown. The method in brief: as §1
Chain of ELF4 (Q99607 whole entry): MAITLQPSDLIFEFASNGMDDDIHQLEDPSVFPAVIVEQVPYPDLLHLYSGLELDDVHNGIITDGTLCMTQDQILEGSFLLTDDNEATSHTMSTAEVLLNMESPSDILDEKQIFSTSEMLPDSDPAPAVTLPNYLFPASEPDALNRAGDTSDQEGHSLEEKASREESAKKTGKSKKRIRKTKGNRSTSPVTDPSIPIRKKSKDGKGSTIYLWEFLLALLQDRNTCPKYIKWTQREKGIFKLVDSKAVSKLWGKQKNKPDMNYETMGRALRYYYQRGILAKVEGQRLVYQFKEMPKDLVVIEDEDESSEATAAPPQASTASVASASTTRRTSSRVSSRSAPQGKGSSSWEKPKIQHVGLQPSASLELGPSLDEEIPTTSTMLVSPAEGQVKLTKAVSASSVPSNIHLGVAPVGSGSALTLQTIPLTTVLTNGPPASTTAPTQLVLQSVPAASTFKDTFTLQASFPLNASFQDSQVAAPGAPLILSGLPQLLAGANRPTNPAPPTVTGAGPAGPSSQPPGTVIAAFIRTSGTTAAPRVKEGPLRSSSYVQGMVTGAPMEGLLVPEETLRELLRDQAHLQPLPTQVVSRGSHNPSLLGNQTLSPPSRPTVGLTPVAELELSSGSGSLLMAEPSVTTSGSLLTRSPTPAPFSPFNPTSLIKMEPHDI
The next experiment has as its target T3, ELK4 (Homo sapiens, UniProt P28324-2 1-405).
T3 sequence: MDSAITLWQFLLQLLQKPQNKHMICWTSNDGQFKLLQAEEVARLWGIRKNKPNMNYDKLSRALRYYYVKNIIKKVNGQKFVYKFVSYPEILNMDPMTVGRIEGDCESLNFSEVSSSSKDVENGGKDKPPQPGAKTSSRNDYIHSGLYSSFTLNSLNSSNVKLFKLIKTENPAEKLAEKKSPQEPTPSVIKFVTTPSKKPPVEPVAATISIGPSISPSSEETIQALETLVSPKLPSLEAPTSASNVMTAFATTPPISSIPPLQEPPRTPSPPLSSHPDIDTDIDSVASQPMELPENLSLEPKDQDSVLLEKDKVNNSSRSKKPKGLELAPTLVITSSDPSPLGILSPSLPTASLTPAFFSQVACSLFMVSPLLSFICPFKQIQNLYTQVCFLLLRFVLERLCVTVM
The conditions noted are these: protein: recombinant; tags: N-terminal GST; dsDNA, one strand shown. The method in brief:
as §1

The next experiment concerns the target T4, ETV2 (Homo sapiens, UniProt O00321 1-342).
T4 sequence: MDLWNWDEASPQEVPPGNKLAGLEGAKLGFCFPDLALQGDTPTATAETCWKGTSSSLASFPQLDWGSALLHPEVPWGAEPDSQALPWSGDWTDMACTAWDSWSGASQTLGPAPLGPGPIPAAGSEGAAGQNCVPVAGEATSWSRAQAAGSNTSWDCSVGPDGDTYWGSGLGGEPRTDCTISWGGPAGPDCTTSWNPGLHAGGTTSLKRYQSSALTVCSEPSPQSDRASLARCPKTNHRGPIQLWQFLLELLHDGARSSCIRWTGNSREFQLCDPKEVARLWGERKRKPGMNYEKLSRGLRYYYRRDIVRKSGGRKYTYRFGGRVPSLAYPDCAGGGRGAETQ
Conditions: protein: recombinant; tags: N-terminal GST; dsDNA, one strand shown. In a few lines: as §1

For another experiment, the target named is T5, ELF3 (Homo sapiens, UniProt P78545 1-371).
T5 sequence: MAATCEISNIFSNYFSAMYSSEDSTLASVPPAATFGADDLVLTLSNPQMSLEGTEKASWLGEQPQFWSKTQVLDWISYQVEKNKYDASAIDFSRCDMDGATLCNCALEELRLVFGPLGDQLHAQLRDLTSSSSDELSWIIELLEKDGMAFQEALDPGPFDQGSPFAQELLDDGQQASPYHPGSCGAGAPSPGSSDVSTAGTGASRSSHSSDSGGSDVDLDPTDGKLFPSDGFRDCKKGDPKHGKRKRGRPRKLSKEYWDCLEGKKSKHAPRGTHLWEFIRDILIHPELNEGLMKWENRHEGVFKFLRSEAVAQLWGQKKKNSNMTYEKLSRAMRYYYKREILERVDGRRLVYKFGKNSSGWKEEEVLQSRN
Conditions: protein: recombinant; tags: N-terminal GST; dsDNA, one strand shown. The method in brief:
as §1

The next experiment addresses CRX (Homo sapiens, UniProt O43186 1-299). The conditions noted are these: protein: recombinant; tags: N-terminal GST; dsDNA, one strand shown. The method in brief:
as §1

The target in a further experiment is ETV1 (Homo sapiens, UniProt P50549 1-477). The conditions noted are these: protein: recombinant; tags: N-terminal GST; dsDNA, one strand shown. The method in brief:
as §1

A further experiment addresses T6, ERF (Homo sapiens, UniProt P50548 1-548).
T6 sequence: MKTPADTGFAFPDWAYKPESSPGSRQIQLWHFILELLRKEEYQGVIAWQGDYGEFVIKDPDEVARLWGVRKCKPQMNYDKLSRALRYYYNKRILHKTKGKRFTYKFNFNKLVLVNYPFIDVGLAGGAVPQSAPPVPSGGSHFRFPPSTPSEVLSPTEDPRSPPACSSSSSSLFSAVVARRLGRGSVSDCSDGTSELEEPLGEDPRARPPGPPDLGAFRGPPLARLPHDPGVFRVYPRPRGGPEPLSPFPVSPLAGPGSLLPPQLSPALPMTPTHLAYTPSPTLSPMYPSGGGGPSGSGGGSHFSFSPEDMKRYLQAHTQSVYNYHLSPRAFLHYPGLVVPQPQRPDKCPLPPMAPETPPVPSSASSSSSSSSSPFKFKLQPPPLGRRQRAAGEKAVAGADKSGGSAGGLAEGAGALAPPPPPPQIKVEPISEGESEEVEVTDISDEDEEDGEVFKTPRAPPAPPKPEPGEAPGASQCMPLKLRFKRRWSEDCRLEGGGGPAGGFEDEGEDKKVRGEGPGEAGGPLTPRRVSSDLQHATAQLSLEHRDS
Conditions: protein: recombinant; tags: N-terminal GST; dsDNA, one strand shown. In a few lines:
as §1

A further experiment addresses T7, ETV3L (Homo sapiens, UniProt Q6ZN32 1-361).
T7 sequence: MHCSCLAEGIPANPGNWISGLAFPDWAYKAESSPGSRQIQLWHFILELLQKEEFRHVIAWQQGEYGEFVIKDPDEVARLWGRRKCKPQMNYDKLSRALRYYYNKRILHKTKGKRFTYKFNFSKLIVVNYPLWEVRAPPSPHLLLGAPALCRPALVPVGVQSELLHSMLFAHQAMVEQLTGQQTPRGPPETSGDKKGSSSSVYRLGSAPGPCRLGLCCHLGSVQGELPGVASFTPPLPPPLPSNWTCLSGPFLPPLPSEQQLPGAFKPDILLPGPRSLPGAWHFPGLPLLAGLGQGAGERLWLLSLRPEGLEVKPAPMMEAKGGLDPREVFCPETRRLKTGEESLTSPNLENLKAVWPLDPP
The conditions noted are these: protein: recombinant; tags: N-terminal GST; dsDNA, one strand shown. The method in brief: as §1

Another experiment addresses T8, ETS2 (Homo sapiens, UniProt P15036 1-469).
T8 sequence: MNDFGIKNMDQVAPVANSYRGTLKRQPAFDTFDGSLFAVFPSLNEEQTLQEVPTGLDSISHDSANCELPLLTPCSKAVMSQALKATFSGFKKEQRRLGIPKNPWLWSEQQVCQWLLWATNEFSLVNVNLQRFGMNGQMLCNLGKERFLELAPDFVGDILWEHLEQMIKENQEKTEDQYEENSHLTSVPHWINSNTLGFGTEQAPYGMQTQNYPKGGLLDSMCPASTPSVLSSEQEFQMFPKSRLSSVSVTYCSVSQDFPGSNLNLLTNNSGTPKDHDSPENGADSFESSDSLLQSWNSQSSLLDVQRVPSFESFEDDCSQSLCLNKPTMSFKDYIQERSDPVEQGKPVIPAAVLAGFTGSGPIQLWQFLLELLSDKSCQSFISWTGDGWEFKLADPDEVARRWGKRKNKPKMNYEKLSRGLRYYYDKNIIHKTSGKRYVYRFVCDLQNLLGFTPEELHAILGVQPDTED
Conditions: protein: recombinant; tags: N-terminal GST; dsDNA, one strand shown. In a few lines:
as §1

The target in a further experiment is T9, SPDEF (Homo sapiens, UniProt O95238 1-335).
T9 sequence: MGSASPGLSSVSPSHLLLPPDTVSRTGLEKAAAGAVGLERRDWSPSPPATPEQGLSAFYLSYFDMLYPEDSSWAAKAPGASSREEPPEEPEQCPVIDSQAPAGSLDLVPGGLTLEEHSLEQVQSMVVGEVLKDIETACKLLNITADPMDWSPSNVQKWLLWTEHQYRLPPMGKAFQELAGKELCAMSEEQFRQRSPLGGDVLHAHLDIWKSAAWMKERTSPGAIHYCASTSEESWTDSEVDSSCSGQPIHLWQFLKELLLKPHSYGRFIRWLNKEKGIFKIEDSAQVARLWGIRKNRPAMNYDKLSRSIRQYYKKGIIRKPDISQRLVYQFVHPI
Conditions: protein: recombinant; tags: N-terminal GST; dsDNA, one strand shown. In a few lines: as §1

The target of the next experiment is T10, ETV7 (Homo sapiens, UniProt Q9Y603 1-341).
T10 sequence: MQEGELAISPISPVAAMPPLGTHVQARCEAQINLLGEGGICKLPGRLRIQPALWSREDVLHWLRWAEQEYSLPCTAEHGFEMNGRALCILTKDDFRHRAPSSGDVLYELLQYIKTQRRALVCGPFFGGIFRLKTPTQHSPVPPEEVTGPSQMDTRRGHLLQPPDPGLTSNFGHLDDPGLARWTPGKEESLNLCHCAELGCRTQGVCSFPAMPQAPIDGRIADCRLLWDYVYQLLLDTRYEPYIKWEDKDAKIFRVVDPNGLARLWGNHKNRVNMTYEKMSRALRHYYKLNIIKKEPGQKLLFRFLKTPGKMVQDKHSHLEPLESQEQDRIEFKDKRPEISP
The conditions noted are these: protein: recombinant; tags: N-terminal GST; dsDNA, one strand shown. In a few lines: as §1

A further experiment has as its target T11, ELF5 (Homo sapiens, UniProt Q9UKW6-2 1-255).
T11 sequence: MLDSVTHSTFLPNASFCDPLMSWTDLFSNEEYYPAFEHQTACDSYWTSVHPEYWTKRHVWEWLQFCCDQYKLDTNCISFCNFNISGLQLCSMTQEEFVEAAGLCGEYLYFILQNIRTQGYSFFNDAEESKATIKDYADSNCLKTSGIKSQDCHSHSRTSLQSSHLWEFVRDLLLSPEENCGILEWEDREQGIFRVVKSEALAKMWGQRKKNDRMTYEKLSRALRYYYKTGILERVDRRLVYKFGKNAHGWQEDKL
Conditions: protein: recombinant; tags: N-terminal GST; dsDNA, one strand shown. The method in brief: as §1

The target of the next experiment is T12, ETV3 (Homo sapiens, UniProt P41162-2 1-143).
T12 sequence: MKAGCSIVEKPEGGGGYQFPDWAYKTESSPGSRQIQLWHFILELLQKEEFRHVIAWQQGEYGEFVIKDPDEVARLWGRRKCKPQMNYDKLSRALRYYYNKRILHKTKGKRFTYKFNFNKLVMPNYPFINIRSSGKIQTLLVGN
Conditions: protein: recombinant; tags: N-terminal GST; dsDNA, one strand shown. In a few lines:
as §1

The next experiment concerns the target ETV6 (Homo sapiens, UniProt P41212 1-452). The conditions noted are these: protein: recombinant; tags: N-terminal GST; dsDNA, one strand shown. The method in brief: as §1

Chain of ETV5 (P41161 whole entry): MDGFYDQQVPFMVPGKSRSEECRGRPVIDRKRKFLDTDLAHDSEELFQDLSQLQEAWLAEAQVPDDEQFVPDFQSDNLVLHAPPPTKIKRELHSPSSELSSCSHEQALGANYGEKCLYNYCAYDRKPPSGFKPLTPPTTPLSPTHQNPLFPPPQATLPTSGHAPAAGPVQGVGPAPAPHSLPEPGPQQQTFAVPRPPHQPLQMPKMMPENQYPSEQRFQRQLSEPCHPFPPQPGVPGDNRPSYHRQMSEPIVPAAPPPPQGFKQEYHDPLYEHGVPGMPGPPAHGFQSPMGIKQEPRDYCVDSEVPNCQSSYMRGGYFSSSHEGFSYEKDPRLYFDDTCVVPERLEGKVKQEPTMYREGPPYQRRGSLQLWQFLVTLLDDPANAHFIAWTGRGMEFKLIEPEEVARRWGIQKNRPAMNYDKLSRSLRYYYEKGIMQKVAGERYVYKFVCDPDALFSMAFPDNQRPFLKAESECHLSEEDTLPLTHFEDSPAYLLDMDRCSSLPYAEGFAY
Chain of ETV6 (P41212 whole entry): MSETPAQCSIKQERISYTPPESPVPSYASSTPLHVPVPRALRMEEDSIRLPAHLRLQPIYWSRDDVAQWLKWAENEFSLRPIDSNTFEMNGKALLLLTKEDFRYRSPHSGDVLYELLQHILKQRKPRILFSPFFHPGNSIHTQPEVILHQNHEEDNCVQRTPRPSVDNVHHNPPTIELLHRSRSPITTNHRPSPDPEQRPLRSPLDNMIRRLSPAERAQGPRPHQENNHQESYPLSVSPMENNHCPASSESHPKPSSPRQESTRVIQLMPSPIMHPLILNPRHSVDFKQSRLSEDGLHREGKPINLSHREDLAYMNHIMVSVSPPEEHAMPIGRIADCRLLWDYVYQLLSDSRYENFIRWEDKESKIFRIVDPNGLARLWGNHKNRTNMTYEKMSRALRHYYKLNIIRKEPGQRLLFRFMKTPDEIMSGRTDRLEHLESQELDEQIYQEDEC
Chain of CRX (O43186 whole entry): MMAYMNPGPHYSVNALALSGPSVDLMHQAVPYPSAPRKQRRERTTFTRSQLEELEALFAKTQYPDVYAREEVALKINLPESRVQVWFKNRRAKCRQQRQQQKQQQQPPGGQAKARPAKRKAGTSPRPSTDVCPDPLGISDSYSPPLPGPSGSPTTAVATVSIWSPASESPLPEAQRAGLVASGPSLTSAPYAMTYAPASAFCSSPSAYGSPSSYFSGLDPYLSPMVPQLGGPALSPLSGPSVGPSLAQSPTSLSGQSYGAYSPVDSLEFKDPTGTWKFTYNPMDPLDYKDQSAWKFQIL
Chain of ETV1 (P50549 whole entry): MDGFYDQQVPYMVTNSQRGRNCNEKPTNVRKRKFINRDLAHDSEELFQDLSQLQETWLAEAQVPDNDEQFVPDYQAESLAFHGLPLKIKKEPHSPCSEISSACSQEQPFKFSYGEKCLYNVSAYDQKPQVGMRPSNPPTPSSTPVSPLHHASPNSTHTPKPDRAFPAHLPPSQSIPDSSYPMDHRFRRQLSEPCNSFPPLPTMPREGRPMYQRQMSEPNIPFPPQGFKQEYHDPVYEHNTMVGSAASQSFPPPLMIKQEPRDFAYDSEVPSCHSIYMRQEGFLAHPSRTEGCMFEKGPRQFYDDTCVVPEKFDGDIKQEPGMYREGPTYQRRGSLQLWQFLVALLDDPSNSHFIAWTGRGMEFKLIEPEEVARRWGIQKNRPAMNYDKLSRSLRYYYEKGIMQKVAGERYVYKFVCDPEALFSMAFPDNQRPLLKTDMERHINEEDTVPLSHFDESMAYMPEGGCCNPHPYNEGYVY

For the sequence CCCCAT, the binding signal with FEV was 1.2 fold enrichment (6-mer frequency, TF over GST control); with ETV5 it was 1.34 fold enrichment (6-mer frequency, TF over GST control); with HSF1, 1.1 fold enrichment (6-mer frequency, TF over GST control); in the experiment with SPIC it was 1.41 fold enrichment (6-mer frequency, TF over GST control); with ELF4, 1.34 fold enrichment (6-mer frequency, TF over GST control); in the experiment with ELK4, 1.22 fold enrichment (6-mer frequency, TF over GST control). The binding signal with ETV2 is 1.52 fold enrichment (6-mer frequency, TF over GST control); with ELF3 it was 1.16 fold enrichment (6-mer frequency, TF over GST control); with CRX, 1.15 fold enrichment (6-mer frequency, TF over GST control); with ETV1, 1.37 fold enrichment (6-mer frequency, TF over GST control); with ERF it was 1.16 fold enrichment (6-mer frequency, TF over GST control); with ETV3L, 1.29 fold enrichment (6-mer frequency, TF over GST control). Moreover, the binding signal with ETS2 was 1.32 fold enrichment (6-mer frequency, TF over GST control); with SPDEF, 1.3 fold enrichment (6-mer frequency, TF over GST control); with ETV7, 1.19 fold enrichment (6-mer frequency, TF over GST control); with ELF5, 1.39 fold enrichment (6-mer frequency, TF over GST control); with ETV3, 1.31 fold enrichment (6-mer frequency, TF over GST control); in the experiment with ETV6, 1.25 fold enrichment (6-mer frequency, TF over GST control).
